We go through 40 compounds from PubChem BioAssay (EPA / NIEHS).

Usually AC50 stands for the concentration at which the activity in the assay is half-maximal.

Active and inactive are the calls of the source. Rule for the calls: active = hit-call score of the fitted dose curve at least 0.9, where 1 is the maximum; inactive = score below 0.9.

This experiment is described as follows: ATG_VDRE_CIS: Attagene CIS-FACTORIAL HepG2 Assay for human Vitamin D Receptor Element (VDRE) (AID 2282968). As to conditions: HepG2 VDRE cis-reporter transcription, actives raise or lower the signal. The procedure: ATG_CIS is a cell-based, multiplexed-readout assay that uses HepG2, a human liver cell line, with measurements taken at 24 hours after chemical dosing in a 24-well plate.ATG_VDRE_CIS is one of 52 assay component(s) measured or calculated from the ATG_CIS assay. It is designed to make measurements of mRNA induction, a form of inducible reporter, as detected with fluorescence intensity signals by Reverse transcription polymerase chain reaction (RT-PCR) and Capillary electrophoresis technology.Data from the assay component ATG_VDRE_CIS was analyzed into 1 assay endpoint. This assay endpoint, ATG_VDRE_CIS, was analyzed with bidirectional fitting relative to DMSO as the negative control and baseline of activity. Using a type of inducible reporter, measures of mRNA for gain or loss-of-signal activity can be used to understand the reporter gene at the transcription factor-level as they relate to the gene VDR. Furthermore, this assay endpoint can be referred to as a primary readout, because this assay has produced multiple assay endpoints where this one serves a reporter gene function. To generalize the intended target to other relatable targets, this assay endpoint is annotated to the nuclear receptor intended target family, where the subfamily is non-steroidal.
Human liver HepG2 cells are transiently transfected with multiple reporter transcription units (MRTUs) in 6-well plates using FuGene 6 reagent (Roche; 3 ml FuGene/1 mg DNA). The MRTU constructs are regulated by a cis-regulating element (promoter). […] A major difference between the CIS and TRANS system is that in CIS activities of endogenous TFs are measured, whereas the TRANS assay evaluates changes in activities of exogenous, chimeric NR-Gal4 proteins. […] At the end of 24 hour incubation, total RNA was isolated using TriZol reagent (Invitrogen). The isolated RNA is then reverse-transcribed using oligo(dT) primer and Mo-MLV reverse transcriptase (Invitrogen) with DNAse I (Ambion) treatment for 30 min. The one-tenth of the produced cDNA was amplified by PCR using Taq DNA polymerase (Invitrogen) and two reporter sequence-specific primers. The PCR products were fluorescently labeled by primer extension with 6-arboxyfluorescein (6-FAM) 5'-labeled reporter sequence-specific primer (2 min at 95 C, 20 s at 68 C and 10 min at 72 C) and these products were digested with 5U of HpaI (New England Biolabs) for 2h at 37 C. The fragments were purified using Qiaquick PCR columns (Qiagen), analyzed on an ABI 3130xL genetic analyzer (Applied Biosystems) with peak positions identified by using a set of X-rhodamine (ROX)-labeled MapMarker1000 molecular weight standards (BioVentures). The raw capillary electrophoresis data was processed using Attagraph software (Attagene).
Regarding `COc1ccccc1C=O`, the compound was called inactive.

For `OCC(F)(F)C(F)(F)C(F)(F)CO`, the compound was called inactive.

For `CC(C)=CCCC(C)O` (stereo not given), the compound was classed as inactive.

For `O=C=NCc1cccc(CN=C=O)c1`, the compound was called inactive.

With `C=C(C)C(=O)OCC(F)(F)C(F)(F)C(F)(F)C(F)F`, the outcome was inactive.

For `CCN(CCO)S(=O)(=O)C(F)(F)C(F)(F)C(F)(F)C(F)(F)C(F)(F)C(F)(F)C(F)(F)C(F)(F)F`, the result was inactive.

`CCN=C1C=CC(=C(c2ccc(N(CC)CC)cc2)c2ccc(N(CC)CC)cc2)c2ccccc21`: the concentration at half-maximal activity (AC50) was 1.15 µM (active).

In the case of `FC(F)(F)C(F)(F)C(F)(F)C(F)(F)C(F)(F)C(F)(F)CC[Si](Cl)(Cl)Cl`, the compound was called inactive.

On to `C[Si](C)O[Si](C)C`, for which the result was inactive.

With `Nc1c(Br)cc([N+](=O)[O-])cc1Br`, the result was inactive.

Turning to `CCOCOCC`, the outcome was inactive.

For the compound `CCN(CC)c1ccc(C=O)c(O)c1`, the AC50 was 32.5 µM (active).

Take `CSc1ccc(Cl)cc1`: the compound was called inactive.

As to `O=S(=O)(OCC(F)(F)F)C(F)(F)C(F)(F)C(F)(F)C(F)(F)F`, the call was inactive.

Regarding `O=C1C=CC(=O)N1c1ccccc1`, the call was inactive.

Consider `CC(C)(C)c1cc(CCC(=O)OCC(COC(=O)CCc2cc(C(C)(C)C)c(O)c(C(C)(C)C)c2)(COC(=O)CCc2cc(C(C)(C)C)c(O)c(C(C)(C)C)c2)COC(=O)CCc2cc(C(C)(C)C)c(O)c(C(C)(C)C)c2)cc(C(C)(C)C)c1O`, for which the call was inactive.

`Cc1cc(O)c(C(C)(C)C)cc1C(C)(C)C`: the result was inactive.

As to `O=S(=O)(O)CCC(F)(F)C(F)(F)C(F)(F)C(F)(F)C(F)(F)C(F)(F)C(F)(F)C(F)(F)F`, the result was inactive.

As for `OCCCCl`, the outcome was inactive.

As for `NCC(F)(F)C(F)(F)C(F)(F)C(F)(F)C(F)(F)C(F)(F)C(F)(F)C(F)(F)F`, the outcome was inactive.

As for `Cc1cc(C)c(O)c(C(C)(C)C)c1`, the half-maximal activity concentration (AC50) is 25.9 µM (active).

As for `CO[Si](C)(CCC(F)(F)C(F)(F)C(F)(F)C(F)(F)C(F)(F)C(F)(F)F)OC`, the compound was called inactive.

Consider `OCC(O)CC(F)(F)C(F)(F)C(F)(F)C(F)(F)C(F)(F)C(F)(F)C(F)(F)C(F)(F)F` (stereo not given), for which the result was inactive.

On to `Brc1ccccn1`, for which the compound was classed as inactive.

As for `COCCOCCC[Si](C)(O[Si](C)(C)C)O[Si](C)(C)C`, the half-maximal activity concentration (AC50) is 2.56 µM (active).

Turning to `O=C(O)C(F)(F)OC(F)(F)C(F)(F)OC(F)(F)C(F)(F)OC(F)(F)F`, the outcome was inactive.

Consider `O=C(O)CCC(F)(F)C(F)(F)C(F)(F)C(F)(F)C(F)(F)C(F)(F)C(F)(F)F`, for which the result was inactive.

For the compound `C[Si](Cl)(Cl)CCC(F)(F)C(F)(F)C(F)(F)C(F)(F)C(F)(F)C(F)(F)F`, the call was inactive.

For the compound `O=C(O)C(F)(F)C(F)(F)C(F)(F)OC(F)(C(F)(F)F)C(F)(F)F`, the compound was called inactive.

Take `CC1=CCC2C(=O)OC(=O)C2C1` (stereo not given): the compound was classed as inactive.

Regarding `OCC(F)(F)C(F)(F)C(F)(F)C(F)(F)C(F)(F)C(F)(F)CO`, the call was inactive.

With `C[C@]12CC[C@H]3C(=CCc4cc(O)ccc43)[C@@H]1CCC2=O`, the compound was classed as inactive.

On to `OCCCC(F)(F)C(F)(F)C(F)(F)C(F)(F)C(F)(F)C(F)(F)C(F)(F)C(F)(F)F`, for which the outcome was inactive.

Consider `CN(N=O)C(=O)N[C@@H]1[C@@H](O)[C@H](O)[C@@H](CO)O[C@@H]1O`, for which the outcome was inactive.

Turning to `CCN(CC)c1ccc(C=O)cc1`, the AC50 was 163 µM (active).

On to `FC(F)(F)C(F)(F)C(F)(F)CC1CO1` (stereo not given), for which the compound was classed as inactive.

As for `NS(=O)(=O)C(F)(F)C(F)(F)C(F)(F)C(F)(F)C(F)(F)C(F)(F)F`, the AC50 is 36.4 µM (active).

`CCCCCCCCCCCCCC[P+](CCCC)(CCCC)CCCC`: the concentration at half-maximal activity (AC50) is 0.897 µM (active).

Turning to `CCOC(=O)C1CC(=O)C(=C(O)C2CC2)C(=O)C1` (stereo not given), the compound was called inactive.

As to `O=C1C=CC(=O)N1c1ccc(Cc2ccc(N3C(=O)C=CC3=O)cc2)cc1`, the compound was classed as inactive.
